Screens deposited in PubChem by several laboratories.
In the library only some 4.5% were active in any assay of this set; here they are far more common.
Rpn11 inh = blocks the human proteasome subunit Rpn11; human 26S proteasome, Ub4-pepOG fluorescence polarization; 20S core pre-blocked with epoxomicin; inhibition, % at 20 µM; actives 0.59% (n = 360,000); AID 588493;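 active = inhibition at 20 µM, scaled to each plate's controls, above about 33%, limit read from the data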
Target sequence (O00487 whole entry, looked up): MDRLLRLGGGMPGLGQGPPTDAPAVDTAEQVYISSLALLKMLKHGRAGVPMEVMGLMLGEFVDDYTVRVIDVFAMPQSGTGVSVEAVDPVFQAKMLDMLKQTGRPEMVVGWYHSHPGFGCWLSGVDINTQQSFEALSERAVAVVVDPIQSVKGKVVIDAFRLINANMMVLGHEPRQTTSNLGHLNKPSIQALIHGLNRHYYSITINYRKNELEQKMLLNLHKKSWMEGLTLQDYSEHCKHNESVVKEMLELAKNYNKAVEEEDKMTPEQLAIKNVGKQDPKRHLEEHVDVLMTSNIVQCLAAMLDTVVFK
dFosB act-1 = mouse delta FosB homodimer activation; P13346; purified delta FosB, TAMRA-CDK5 oligo fluorescence polarization; percent of positive-control signal above neutral wells; activation, % at 25 µM; actives 0.99% (n = 340,000);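 active = mean activation above about 17%, with every replicate also reaching it, limit read from the data, passing the limit was not always enough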
Target sequence (P13346 whole entry, looked up): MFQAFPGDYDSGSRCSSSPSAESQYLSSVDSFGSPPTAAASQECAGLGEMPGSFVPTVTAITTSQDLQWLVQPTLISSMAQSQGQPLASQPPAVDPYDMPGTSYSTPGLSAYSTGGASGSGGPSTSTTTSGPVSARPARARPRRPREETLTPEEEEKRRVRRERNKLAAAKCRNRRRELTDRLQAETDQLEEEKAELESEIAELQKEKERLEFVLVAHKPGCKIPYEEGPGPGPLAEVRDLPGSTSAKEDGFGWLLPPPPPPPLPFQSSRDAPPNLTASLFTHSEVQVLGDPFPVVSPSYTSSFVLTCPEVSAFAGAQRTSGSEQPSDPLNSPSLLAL
NR3A LBD binder = modulates the human NR3A ligand-binding domain; NR3A LBD differential scanning fluorimetry, Tm shift; 0% = protein alone, 100% = glycine-bound protein; actives 2.5% (n = 340,000); Tm shift relative to glycine control, % at 25 µM; AID 1259313;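 active = melting temperature shift of at least 10% of the positive control shift, at one fixed dose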
TPT1 inhibitor = blocks Candida albicans tRNA 2'-phosphotransferase. AID 1962. recombinant caTPT1, FP RNA substrate dephosphorylation. actives 0.81% (n = 300,000). inhibition, % at 5 µM;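 active = inhibition above the mean of all tested compounds plus 3 SD, set per screening campaign, cut at about 24% in these data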;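 note: plate controls were DMSO alone for no effect and ferristatin control at 100 nM for full effect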
EBNA-1 inhibitor = blocks EBNA-1 binding to DNA | AID 1950 | actives 0.34% (n = 300,000) | EBNA-1 DNA binding, fluorescence polarization | inhibition, % at 14.8 µM; in the data active = inhibition above about 28%
ZTA counter = blocks Epstein-Barr virus ZTA, an EBNA-1 counter-screen. ZTA-DNA binding, fluorescence polarization. AID 2234. actives 0.15% (n = 320,000). inhibition, % at 11 µM. P03206; in the data active = inhibition above about 33%
dFosB act-2 = delta FosB (mouse) homodimer activation. shares compounds with dFosB act-1. purified delta FosB, TAMRA-CDK5 oligo fluorescence polarization; normalised: neutral wells 0, positive control 100. activation, % at 24.9 µM. 2,400 tested, under 10 active. AID 588690;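 active = highest replicate activation at or above 34% and every replicate reaching that threshold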;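 note: higher polarization means more probe DNA bound by delta FosB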
The depositor's hits bear a star; . = not tested or not shown.

SMILES	Rpn11 inh	dFosB act-1	NR3A LBD binder	TPT1 inhibitor	EBNA-1 inhibitor	ZTA counter	dFosB act-2
Cc1ccc(-n2c(C)cc(=O)cc2C)c(C)c1	-12.2	2.6	-0.1	-0.9	0.2	-5.7	.
O=C(Nc1nc2c(Cl)ccc(Cl)c2s1)C1CC1	0.9	27.8*	-2.7	-1.1	2.6	-5.4	0.3
CCOc1ccc(CNC(=O)Cn2c(=O)c3cccn3c3ccccc32)cc1	2.8	41.3*	-1.1	-0.3	14.1	1.6	-0.8
CCc1ccc(NC(=O)CSc2nc3ncc(Br)cc3[nH]2)cc1	3.8	19.5*	4.4	0.4	11.0	-4.2	0.2
CC(C)C[C@H]1CN([C@@H](CC(C)C)CN2CCCC2CN2C(=S)NC[C@@H]2Cc2ccc(O)cc2)C(=S)N1CCc1ccccc1 (stereo partly specified)	0.7	25.1*	6.6	.	.	.	2.9
COC(=O)c1cn(NC(=O)COc2ccc(Cl)cc2)c(=O)c2ccccc12	-1.5	31.9*	-4.6	-6.5	4.8	13.1	6.5
COc1ccc(OC)c(NC(=O)COC(=O)COc2ccc(Nc3ccccc3)cc2)c1	-0.3	-6.2	-0.6	.	.	.	.
COc1ccc(OCC(=O)NCCNC(=O)c2cccnc2)cc1	3.3	-6.4	-1.7	0.8	4.4	3.6	.
COc1cccc(C2CC(c3ccccc3)=NN2S(=O)(=O)c2ccc(C)cc2)c1OC (stereo unspecified)	.	38.9*	-1.0	4.4	7.8	4.3	0.8
O=C(N/N=C/c1cc2c(cc1Br)OCO2)c1c[nH]c2ccccc12	-4.0	28.7*	14.9*	2.2	-2.0	11.6	1.6
Cc1ccc(C)c(NS(=O)(=O)c2ccc(NC(=O)CSc3ccc(Cl)cc3)cc2)c1	-1.8	-8.5	1.0	-1.0	-1.8	-9.5	.
CC(C)C[C@H]1CNC(=S)N1CC1CCCN1C[C@H](CC(C)C)N1C[C@H](Cc2ccc(O)cc2)N(CC2CCCCCC2)C1=S (stereo partly specified)	-1.5	23.3*	9.2	.	.	.	3.6
CC(C)Cc1nnc(NC(=O)CSc2nc(-c3ccccc3)cc(=O)[nH]2)s1	-1.9	48.9*	-3.1	1.2	2.9	5.6	0.7
COc1cccc(NC(=O)Cn2nnc(C(=O)Nc3ccccc3)c2N)c1	3.2	1.5	-12.6	-4.4	15.3	9.9	.
O=C(CSc1nc(=O)n2ccccc2n1)N1CCCc2ccccc21	-2.5	6.4	-0.3	-1.4	8.4	-4.6	.
Cc1c(C(=O)Nc2cccc([N+](=O)[O-])c2)csc1-c1ccccc1	0.4	58.1*	12.8*	-2.7	4.3	14.2	6.3
CN1CCN(C2Cc3ccccc3Sc3ccc(Cl)cc32)CC1 (stereo unspecified)	-21.4	2.8	3.1	-1.1	6.7	11.5	.
O=C1c2ccccc2C(=O)c2c(NCc3cccnc3)cccc21	1.6	-9.9	-4.4	-2.0	2.2	-8.3	.
CCOc1ccccc1NC(=O)c1ccc(OCC)c([N+](=O)[O-])c1	-9.7	2.4	-0.1	1.9	10.8	13.5	.
C=CCOC(=O)C1=C[C@@H](c2cn(C(C)=O)c3ccccc23)C[C@@H](OCc2ccc(CO)cc2)O1	1.3	-12.7	-4.7	0.7	7.7	10.5	.
O=C(c1ccncc1)c1ccc(NC(=O)c2cccs2)cc1	-0.2	1.8	-0.5	0.2	-1.2	-4.9	.
COc1ccc(-c2cc3c(=O)n(CC(=O)Nc4ccc(C(C)=O)cc4)ncn3n2)cc1	0.8	74.2*	-0.5	-1.3	-5.9	-18.2	-2.4
Cc1ccc2nc(-c3cccc(N)c3)[nH]c2c1	-3.2	5.1	-4.9	2.8	0.0	4.2	.
CC(C)c1ccc(NC(=O)Cn2c(=O)oc3ccccc32)cc1	-5.8	-2.9	-0.2	0.5	-11.4	-6.1	.
COc1cc(OC)c2c(-c3ccccc3)cc(=O)oc2c1C(CCN1CCCC1)c1ccc2c(c1)OCO2 (stereo unspecified)	-3.1	19.3*	1.8	-3.5	2.4	2.5	1.8
SMILES	Rpn11 inh	dFosB act-1	NR3A LBD binder	TPT1 inhibitor	EBNA-1 inhibitor	ZTA counter	dFosB act-2
CC(C)C(NC(=O)c1ccco1)C(=O)OCC(=O)Nc1ccc(C(N)=O)cc1 (stereo unspecified)	-4.3	-2.3	0.6	-0.5	2.2	10.7	.
CC(C)C[C@@H](CN1CCCC1CN1C(=S)NC[C@@H]1Cc1ccc(O)cc1)N1C[C@H](Cc2ccccc2)N(CCc2ccccc2)C1=S (stereo partly specified)	4.5	61.3*	9.2	.	.	.	5.6
COc1cc(C(=O)NCCc2ccc(S(N)(=O)=O)cc2)ccc1OCc1c(C)noc1C	0.6	25.7*	-2.6	.	.	-5.3	1.9
CCc1ccc2nc(N(CCCN(C)C)C(=O)c3ccc(S(=O)(=O)N4CCc5ccccc5C4)cc3)sc2c1	-1.5	46.8*	-0.3	3.6	11.2	28.5	-4.1
COc1ccc(OC)c(C(=O)Cn2c3[n+](c4ccc(C(F)(F)F)cc42)CCCCC3)c1	-3.7	-0.4	-0.5	-1.6	-0.3	21.4	.
Cc1ccccc1OCc1nc(-c2ccccc2)no1	-0.1	-4.4	1.8	1.1	6.9	-3.2	.
CCOc1ccc2[nH]c3ncccc3c(=O)c2c1	-28.8	-2.9	-1.0	-10.0	1.1	-2.0	.
Cc1ccccc1CN1CCCC(C(=O)Nc2ccccc2Oc2cccnc2)C1 (stereo unspecified)	-6.0	-3.2	0.2	-3.5	-5.6	-12.1	.
CCOC(=O)c1ccc(S(=O)(=O)NNC(=O)COc2ccc(C)cc2)cc1	-12.0	60.6*	-2.9	-1.5	14.7	10.0	4.0
CC1CCC(C(=O)NC(C(=O)NCCc2ccc(S(N)(=O)=O)cc2)C(C)C)CC1 (stereo unspecified)	3.4	21.1*	0.0	-0.2	3.0	7.3	4.6
O=C(O)c1ccccc1-c1ccc(/C=C2\SC(=O)N(c3ccccc3)C2=O)o1	9.8	-4.6	2.1	9.7	4.0	0.2	.
O=C(N/N=C\c1ccc(F)cc1)c1ccc(F)cc1	-2.8	-1.7	0.6	-1.2	2.7	7.8	.
COc1cccc(C(=O)Nc2nnc(SCC(=O)NC3CCCC3)s2)c1	3.0	22.0*	-27.4	-1.2	-6.8	-10.0	2.7
CCOC(=O)c1c(C)[nH]c2cc(Br)c(OC)cc12	-0.8	18.3*	1.1	2.3	-10.0	9.1	5.0
Cc1ccc(NC(=O)Cn2nc([N+](=O)[O-])c(Br)c2C)cc1C	-4.4	49.2*	-6.8	-0.4	9.5	-1.7	1.4
O=C(NCCOc1ccccc1)c1ccccc1SCC(=O)N1CCCC1	-1.3	3.3	2.3	.	.	1.0	.
CCC1NC(=O)c2cc3ccccc3cc2-n2c1nc1ccc(OC)cc1c2=O (stereo unspecified)	-6.5	.	.	.	.	.	.
COc1ccc(C(=O)Nc2sc3c(c2C(=O)O)CC(C)(C)OC3)cc1	0.8	-6.2	0.9	0.2	-1.4	-3.6	.
O=C1NC(=O)/C(=C\c2ccc(OCc3cccc([N+](=O)[O-])c3)cc2)N1	-1.7	31.5*	5.6	1.8	7.3	0.9	7.6
